From PubChem
C1s block – blocks human complement C1s protease activity; mean inhibition % of two 10-compound mixtures (hits give high values), % at 5 µM (by protocol); 62,000 tested, 0.16% active; AID 538; purified C1s, fluorogenic AMC substrate, pooled mixtures;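 active = inhibition above 20% in each of the two 10-compound mixture wells holding the compound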
Target sequence (P09871 16-437 limits assumed): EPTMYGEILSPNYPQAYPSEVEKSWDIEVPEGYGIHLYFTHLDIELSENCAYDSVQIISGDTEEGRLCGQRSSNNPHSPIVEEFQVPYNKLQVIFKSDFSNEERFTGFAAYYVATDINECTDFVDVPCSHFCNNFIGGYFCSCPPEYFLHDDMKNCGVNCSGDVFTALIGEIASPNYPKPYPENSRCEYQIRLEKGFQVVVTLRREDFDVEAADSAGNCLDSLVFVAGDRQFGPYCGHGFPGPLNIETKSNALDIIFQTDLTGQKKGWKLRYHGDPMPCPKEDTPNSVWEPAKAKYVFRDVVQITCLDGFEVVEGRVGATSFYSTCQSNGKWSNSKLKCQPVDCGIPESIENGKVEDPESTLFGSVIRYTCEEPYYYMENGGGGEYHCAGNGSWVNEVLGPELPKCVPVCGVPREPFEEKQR
Target sequence (P09871 438-688 limits assumed): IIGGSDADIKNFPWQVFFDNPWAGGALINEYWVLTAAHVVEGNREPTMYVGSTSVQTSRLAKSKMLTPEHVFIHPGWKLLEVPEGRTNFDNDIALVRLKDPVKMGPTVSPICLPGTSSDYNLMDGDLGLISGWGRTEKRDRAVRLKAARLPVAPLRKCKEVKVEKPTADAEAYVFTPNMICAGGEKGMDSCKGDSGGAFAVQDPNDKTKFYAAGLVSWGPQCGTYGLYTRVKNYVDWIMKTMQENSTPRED
CatG inh – inhibitors of human cathepsin G | P08311 | purified enzyme, AMC-tetrapeptide fluorescence, pooled mixtures | inhibition, % at 5 µM (by protocol) | 62,000 tested, 0.2% active;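 active = inhibition above 20% in each of the two mixture wells holding the compound; inactive = inhibition of 20% or less in either well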
mHtt clearance – compounds clearing mutant huntingtin protein; HeLa Exon1htt(103Q)mCFP, aggregate imaging; zero = plate's median compound well; inhibition, % at 1.5 µM; 47,000 tested, 0.42% active; AID 853;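 active = inhibition of aggregate fluorescence above about 70%, also judged a hit by eye on the cell image, limit read from the data, passing the limit was not always enough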;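 note: cells exposed to compound for three days before fixation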
FXIa inh mix – inhibitors of human coagulation factor XIa, pooled mixtures. purified FXIa, fluorogenic substrate. inhibition, % at 5 µM. 62,000 tested, 0.19% active. AID 680;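 note: each value is inhibition by a whole ten-compound pool holding the compound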
FXIIa inh mix – factor XIIa (human) inhibition, mixture screen | purified FXIIa, fluorogenic substrate, pooled mixtures | inhibition, % at 5 µM | 62,000 tested, 0.2% active
WNV NS2B-NS3 inh – blocks West Nile virus NS2B-NS3 protease activity. P06935. 65,000 tested, 0.18% active. WNV NS2B-NS3 protease, fluorogenic substrate Ex360/Em465; hits give low values. z-score (no concentration beside the values); in the data active = z-score below about -3
Hits are given with their value; n = inactive; x = no result given. An excerpt weighted towards active compounds, which were near 0.75% of everything screened. Cut-off read from the data, not from the text of the source, unless noted: active = inhibition above about 20% (passing the limit was not always enough); inactive = the rest.

SMILES	C1s block	CatG inh	mHtt clearance	FXIa inh mix	FXIIa inh mix	WNV NS2B-NS3 inh
CCOC(=O)N1CCN(S(=O)(=O)c2ccc3c(c2)oc(=O)n3C)CC1	x	x	n	x	x	n
CCOC(=O)N1CCC(N2C(=O)c3cc(C(=O)NC4CCCCC4)ccc3C2O)CC1 (configuration not stated)	n	n	x	25	n	n
O=C(c1ccco1)N(CCCN1CCOCC1)c1nc(-c2ccc(Cl)cc2)cs1	n	n	n	n	n	-3.1
COc1ccc(-c2nnc(SCC(=O)OC3CCCCC3)o2)cc1OC	n	n	72	n	n	n
Cc1cc2ncn(S(=O)(=O)c3ccc(S(=O)(=O)N4CCCCCC4)cc3)c2cc1C	x	x	71	x	x	x
O=C(c1csc2c1CCCC2)N1CCN(c2ncccn2)CC1	n	n	n	n	n	n
O=C(CN1C(=O)CSC1=O)N1CCc2ccccc2C1	n	n	n	n	n	n
COc1ccccc1-c1cc(C(=O)NCc2ccc(Cl)cc2)no1	n	46	n	n	n	n
COc1ccc(S(=O)(=O)n2nc(OC(=O)c3cccs3)cc2N)cc1	n	38	n	n	n	-5.6
O=C(CCCCCN1C(=O)CCC1=O)Nc1ccc2c(c1)OCO2	n	n	x	n	23	n
COc1ccc(OC)c(NC(=O)CN(c2ccc(C(C)C)cc2)S(=O)(=O)c2c(C)noc2C)c1	n	n	x	n	n	n
c1cncc(-c2nc3ccccc3o2)c1	n	n	x	n	n	n
CCCCN1C(=O)/C(=C2\SC(N3CCCCC3)=NC2=O)c2ccccc21	23	n	n	n	n	n
COc1ccc2ncn(-c3ccccc3)c2c1	n	n	75	n	n	n
COc1cc(-c2nnc(SCC(=O)c3cc(C)n(CC4CCCO4)c3C)o2)cc(OC)c1OC (configuration not stated)	22	n	x	n	n	n
CCn1c(SCC(=O)N2CCCc3ccccc32)nnc1-c1cccs1	n	n	n	n	n	n
